Assay results reported in ChEMBL document CHEMBL4513216, “Probing the Open Global Health Chemical Diversity Library for Multistage-Active Starting Points for Next-Generation Antimalarials” (ACS Infect Dis, 2020).
Out of some 65,000 compounds screened, about 2,100 (3.2%) showed an effect of 50% or more. The median lay at about -52%. Shown is part of a subset that was picked to be rich in strong results.

These molecules were tested on Plasmodium falciparum (assay: Screen against P. falciparum Asexual Blood Stage (ABS), at 5uM). Conditions: tested at 5 uM.
Assay type: functional, Dd2

SMILES | INHIBITION [%]
Cc1noc([C@@H]2CCO[C@@H]3CCN(Cc4ccc(C)s4)C[C@@H]32)n1 | 10.3
COc1ccc(C[C@H]2CN(C3CCOCC3)CC[C@@H]2OCC2CC2)cc1 | 60.9
O=C1Nc2ccccc2CN(CC2CC2)C12CCNC2 (stereo not drawn) | -2.03
CC(C)c1nccn1-c1cccc(C2CCCN(S(=O)(=O)N(C)C)C2)n1 (stereo not drawn) | -73.6
Cc1ccc(-c2noc(CN3CCOC(CN(C)C)C3)n2)cc1F (stereo not drawn) | 53.2
CCCn1ncc(CN(Cc2ccsc2)Cc2ccco2)c1C | -122
Cc1ccc(CN2CCC3(CC2)C(c2ccccc2)CC(=O)N3C)o1 (stereo not drawn) | 17.1
COc1cc(NC2CCS(=O)(=O)CC2)ncn1 | -119
c1ncc2c(n1)CN(Cc1nc(-c3ccsc3)no1)CC2 | -41.7
CN(CCCC1CCCO1)S(=O)(=O)NCc1ccccc1 (stereo not drawn) | -55.1
Cn1nccc1CCNC(=O)[C@H]1CNC[C@H](C(=O)N2CCCC2)C1 | -22.7
CC1CN(C)CCN1C(=O)c1ccn(-c2cccc(F)c2)n1 (stereo not drawn) | -38.4
CC(=O)N1CCC(NCc2cccnc2N(C)Cc2ccccc2)CC1 | -57.8
CCCN1CCC(CNC(=O)C2(c3ccccc3)CCC2)C1 (stereo not drawn) | 66.3
COc1ccccc1C1(C(=O)NCCN2CCCCC2)CCOCC1 | -35.3
COCCNc1nnc(S(=O)(=O)CCC(C)(C)C#N)s1 | -77.6
CN(C)CCCNC(=O)c1ccc(N(C)S(C)(=O)=O)cc1Cl | -70.5
COc1c(CNC2CCc3c(F)cccc32)c(C)nn1C (stereo not drawn) | -21.6
CN(C)c1nc2c(c(N3CCc4ccccc4C3)n1)CCNC2 | 31.4
COc1c(CNC2CCc3c(Cl)cccc32)c(C)nn1C (stereo not drawn) | 62.6
Cc1cccc(C(=O)N2C[C@@H](OCc3cccnc3)[C@H]3OCCC[C@@H]32)n1 | -103
CC(C)(C)n1ncc2c1CCCC2NCc1cccc2c1OCCO2 (stereo not drawn) | 61.5

SMILES | INHIBITION [%]
O=C1CC2(CNCCN(C(=O)Nc3ccccc3)C2)CN1 (stereo not drawn) | -59.9
Cc1nc(-c2cc(F)c3c(c2)CC(CN)O3)c[nH]1 (stereo not drawn) | 53.7
CNc1cccc(C2CCCN(Cc3ncc[nH]3)C2)n1 (stereo not drawn) | -20.8
COC(=O)c1cccc(C(=O)N(CCC#N)CC(C)(C)C)c1 | -61.6
COc1ccccc1C1CNCCN1C(=O)c1ccc(F)cc1 (stereo not drawn) | 69.7
Cc1nc(CN2CCN(C3CCOC3)Cc3cccnc32)cs1 (stereo not drawn) | -78.6
O=C(CCN1C(=O)CCC1=O)Nc1ccc(OCC(F)(F)F)nc1 | -54.8
CCc1cnc(N)nc1NCCn1cc(Cl)cn1 | 55.4
COCCO[C@@H]1CCN(Cc2csc(C)n2)[C@H]1Cc1ccccc1 | 65.8
O=S(=O)(NCC1(O)CCOc2ccccc21)c1ccc(Br)s1 (stereo not drawn) | 59.2
Cc1cc(NCc2cc3n(n2)CCCN(C(=O)C2CCC2)C3)nc(N)n1 | -79.3
Cn1ccc(C(=O)NC2CCC23CCN(Cc2ccc(F)cc2)CC3)c1 (stereo not drawn) | 39.9
CN1CCN(C(=O)CCn2nnc3ccccc32)CC(C(N)=O)C1 (stereo not drawn) | -71.9
Cc1cccc(NC2CCc3c2[nH]c(=O)n(C2CCCCC2)c3=O)c1C (stereo not drawn) | -28.8
Cc1cccc(CN2CCCC3(CCN(CC4CCCO4)CC3)C2)n1 (stereo not drawn) | 45.2
Cc1noc(C)c1CN(C)C(=O)NC1CCOCC1 | 16
CN(C)S(=O)(=O)NC1CCCc2c1cnn2-c1ccc(C(C)(C)C)cc1 (stereo not drawn) | -174
CN1CC(=O)N(c2cccc(F)c2)CC12CCN(Cc1nccs1)C2 (stereo not drawn) | -71.1
CSc1ccc(C(CNC(C)=O)N2CCc3sccc3C2)cc1 (stereo not drawn) | -77.1
Cc1nc(NS(=O)(=O)c2cccc(F)c2C)no1 | -25.8
Cc1cccc(CC(=O)N2CCOCC2c2c(C)n[nH]c2C)c1 (stereo not drawn) | -75.3
Cc1n[nH]c(SCCNC2CCN(c3nc4ccccc4s3)CC2)n1 | -196

SMILES | INHIBITION [%]
CCCc1ccc2oc(C(=O)N3CCCN(C)CC3)c(C)c2c1 | -22.2
CCN1CCN(C)C(=O)C12CCN(Cc1cccc(C)c1)CC2 | 41.8
Cc1cc(-c2c[nH]nc2C2CCCCN2C(=O)c2ccccc2)on1 (stereo not drawn) | -6.99
COCCNc1ncc(-c2cccc(F)c2)c(-c2nccn2C)n1 | -10.2
COc1cccc(-c2noc(C3CCN(Cc4ccccc4F)C3)n2)c1 (stereo not drawn) | -118
COC[C@]1(O)CCN(C2CCN(c3ccc(F)c(F)c3)CC2)CC1(C)C | 63.1
Cc1ccc(C)c(S(=O)(=O)N2CCN(C)C3(CCC(=O)N(C)CC3)C2)c1 (stereo not drawn) | -107
CCc1nccn1CCC(=O)N1C[C@@H]2CC[C@H]1CN(C(=O)N(C)C)C2 | -28.8
Cc1nn(C)cc1CN1CCN(CC2(c3ccccc3)CC2)CC1 | 67.2
Cc1csc(N2CCCN(C(=O)C3(C#N)CCCCC3)CC2)n1 | -43.4
COCC(=O)NCC1CCCN(Cc2cc3ccccc3[nH]2)C1 (stereo not drawn) | -18.1
C1CCC(NCCN2CCOCC2)C1 | -99.9
CCOC(=O)c1ccc(S(=O)(=O)NCc2cccnc2N(C)C)cc1 | 54.1
CCn1cnnc1CNC(=O)N1CCN(c2ccccc2OC)CC1 | -69.5
COc1ccc(C[C@H]2CN(C(=O)C3CC3)CC[C@H]2OC)cc1 | 35.6
CCOc1ccc(OCC)c(NCc2cc(C)on2)c1 | -105
O=C(Cn1nc(-c2ccc(F)cc2)oc1=O)NCc1ccncc1 | -63.3
COCCN1CC[C@@H](O)[C@@H]1Cc1ccccc1 | -32.4
OCC1CCC2(CC1)CN(Cc1ccsc1)Cc1ccccc1O2 (stereo not drawn) | -50.7
CC1CCCN(CCCNC(=O)c2ccc(N(C)S(C)(=O)=O)cc2Cl)C1 (stereo not drawn) | -129
Fc1ccccc1CN1CCCC(NC2CCOCC2)C1 (stereo not drawn) | -11.9
CNCCCNc1nc(C2CCCC2)nc2c1cnn2C | -38.7

SMILES | INHIBITION [%]
CS(=O)(=O)C1CCN(S(=O)(=O)Cc2cccc(F)c2)CC1 | -89.8
c1ccc(OCC2CC3(CCN(CC4CCOCC4)CC3)CO2)nc1 (stereo not drawn) | -83.4
Cc1cnc(-n2cnnc2)c(-c2cccc3c2CCNC3)c1 | -35
CC(C)CNC(=O)c1c(-n2cnnn2)sc2c1CCCC2 | -47.3
O=C(CC1CC1)N1C[C@H]2CN(CC3CC3)C(=O)[C@H]2C1 | -64.7
Cn1cnc(S(=O)(=O)NCCCN2CCCC2)c1Cl | -29.7
C[C@@H](O)CNC(=O)c1nc(CC(=O)Nc2ccccc2)no1 | -40.2
c1ccc(-n2cc(CN3CCCC3Cn3cncn3)nn2)cc1 (stereo not drawn) | -14
C[C@]1(O)CN(CCO)CC[C@@H]1Oc1cccc(F)c1 | 65.2
O=C(CC1CC1)N1CCO[C@H]2[C@H](OCCCn3cccn3)CC[C@@H]21 | -14.6
CC(C(=O)N1CCc2sccc2C1)N1CCCN(C2CC2)CC1 (stereo not drawn) | 22.7
COc1ccc2c(c1)C(NCCc1ccccn1)CCCO2 (stereo not drawn) | 57.6
CN(Cc1ccc(-n2cccn2)cc1)c1nc(N)nc2c1CCNCC2 | 58.4
Cc1nccn1CCCn1cncc1-c1ccc2c(c1)CCC(C)N2C (stereo not drawn) | 66.4
Cc1cnc(NC(=O)c2csc(NC3CCCC3)n2)s1 | -86.7
CCC1=NN2C(=N)C(=Cc3cccn3-c3ccc(Br)cc3)C(=O)N=C2S1 | -87.5
Cc1ccc(N2CCN(C(=O)CN3C[C@H]4CC[C@@H]3C4)CC2=O)cc1 | -73.1
Cc1ccc(N2CC[C@@H]3[C@@H]2CCN3C(=O)Cc2ccccc2)nn1 | -79
CCCC1CCCN(C(=O)Nc2ccc(F)c(C(N)=O)c2)CC1 (stereo not drawn) | -46
Cc1ccc(OC2(C(=O)NC(C)c3csc(C)n3)CCNCC2)cc1 (stereo not drawn) | 11.3
N#Cc1cc(F)ccc1CN1CCCC1Cn1cccn1 (stereo not drawn) | -48.4
Cc1noc(C)c1CN1C[C@@H](N(C)Cc2ccco2)[C@H]2OCCC[C@H]21 | 50.4

SMILES | INHIBITION [%]
COc1ccc(-c2ccnc(N)c2)c(OC)c1 | -90.3
Cc1noc([C@@H]2C[C@H]3OCC[C@H]3N(Cc3sccc3C)C2)n1 | -15.2
CC(C)(C)OC(=O)NC1CCCN(Cc2cccs2)C1 (stereo not drawn) | 25.8
CC(C)(C)CN1CCCC12Cc1ccccc1CNC2=O (stereo not drawn) | 2.53
Cn1cccc1C(=O)N1CCC2(CCN2c2ncccn2)C1 (stereo not drawn) | -28.5
COc1ccc(C2CCCN2C(=O)NCCn2ccnc2)cc1 (stereo not drawn) | 59.1
Cc1cc(F)ccc1-c1ccccc1CC1CNCCNC1=O (stereo not drawn) | 49.3
O=C(c1cccc(Cl)c1)N1CC[C@H]2[C@H]1CCN2CC1CC1 | -55.8
CNC(=O)NC(=O)CN1CCCC(Cc2ccccc2OC)C1 (stereo not drawn) | -87.4
Cc1cc2c(N3CCC(N(C)CCc4cnn(C)c4)CC3)ncnc2s1 | -30.9
Cc1ccccc1C1(C(=O)NCCN2CCCC2)CCOCC1 | -5.04
CC(C)Cc1cc(-c2cc(-c3ccc[nH]3)nc(N)c2C#N)n[nH]1 | 61.3
CN1CCCC[C@@H]2[C@H]1[C@@H](c1ccccc1)CCN2C(=O)c1ccccc1 | -15.8
CC(C)Nc1ncnc2c1CCN(C(=O)c1ccncc1F)CC2 | -7.41
c1ccc2c(c1)CN(c1ncnc3sc4c(c13)CCNC4)CCO2 | -26.7
CN(C)CC1(O)CCN(S(=O)(=O)c2ccc(Cl)cc2)C1 (stereo not drawn) | 42.9
COCC(=O)Nc1ccc(-c2noc([C@@H]3CCCN3C)n2)cn1 | -28.7
Cc1ncsc1C(=O)N1CCN(CCC(C)C)CC1 | -64.6
CCCn1nccc1-c1cc(C2CCN(S(C)(=O)=O)CC2)ccn1 | -114
CC(C)(C)c1nc(NS(=O)(=O)c2cccc(F)c2)no1 | -71.4
